Results on 47 compounds are retold here after PubChem BioAssay AID2685 (National Center for Advancing Translational Sciences (NCATS), 2010).

Among all 320,000 compounds or so, about 2,100 (0.66%) were called active. Not shown: some 53% with an inconclusive outcome. Calls come from the whole dose curve; as a rule, active = well fitted inhibition curve with a large enough effect in the signal ratio, with a control signal flat (not every such curve was filed as active); inconclusive = small, poorly fitted or top-dose-only effect, or effect the other way, or a change in a side signal; inactive = flat fitted curve, though single readings scatter; the % refers to the signal ratio. Only a selection was taken, and actives are over-represented in it overall.
Potency is the fitted concentration of half-maximal effect.

A short description of the assay: qHTS Assay for Lipid Storage Modulators in Drosophila S3 Cells.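 For cell number change: cells counted by Cell Tracker Red CMTPX staining in the red channel.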 For lipid storage change, negative = inhibition: % is set by controls: 0 for no effect and ±100 for the full control effect. As to conditions: BODIPY lipid droplet fluorescence, 18-24 h, cells fed with added oleic acid; cell number change: measured here: cell count max response; series mostly up to 46.1 µM. An outline of the steps: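 Drosophila S3 cells got compounds at several concentrations plus oleic acid (400 uM solution). Laser-scanning cytometry with 488 nm excitation read lipid droplets at 500-530 nm and cells at 575-640 nm. Percent activity was relative to 20 uM Triacsin C.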
As for `CCOc1ccc(-c2ccc(NS(=O)(=O)c3cc([N+](=O)[O-])c(C)c([N+](=O)[O-])c3)cc2)nn1`, the Potency was 23.1 µM (active) and the cell number change was -5.38%.
Turning to `O=C1CN(C(=O)/C=C/c2cc(Br)ccc2F)CCN1`, the Potency entry was “inactive” and the cell number change turned out to be 13.8%.
As to `COCC(=O)Nc1cc(=O)n(C)c(=O)n1C`, the Potency entry is “inactive”.
As for `CCc1ccc(NS(=O)(=O)c2cccs2)cc1`, the Potency result is “inactive”.
As to `O=C(c1ccc(C(F)(F)F)cc1)C1CCCN(Cc2cccn2-c2ncccn2)C1` (configuration not stated), the Potency result was “inactive” and the cell number change is 20.4%.
Taken in the same sequence, the figures for `O=C(/C=C/c1cccc([N+](=O)[O-])c1)Nc1ccc(NC(=O)c2cccs2)cc1` were “inactive” and 5.37%.
On to `Cc1[nH]n(-c2ccccc2)c(=O)c1N=O`, for which the Potency result is “inactive” and the cell number change was -9.61%.
For `Cc1nn(CC(=O)NCCc2ccc(Cl)cc2)c(=O)c2cccn12`, the Potency entry is “inactive” and the cell number change was 14.2%.
Consider `COc1ccc(C(=O)N/N=c2\oc3ccccc3cc2C(=O)NCc2ccccc2)cc1`, for which the Potency result was “inactive” and the cell number change was 2.22%.
The corresponding values for `O=C(NC1CC1)c1ccc(S(=O)(=O)NCC2CCCCC2)cc1` are “inactive” and 6.17%.
Take `Cc1cc2nc(SCC(=O)N(C)C)c3c(c2cc1C)CCCC3`: the Potency result is “inactive” and the cell number change is -15.1%.
In the case of `CCn1c(SCc2nc3sc(C(=O)O)c(C)c3c(=O)[nH]2)nc2ccccc21`, the Potency is 20.6 µM (active).
Consider `COCCn1c(SCC(=O)Nc2ccc(F)cc2)nc2ccccc2c1=O`, for which the Potency entry was “inactive” and the cell number change amounted to 3.47%.
Consider `Cc1nn(CC#N)c(=O)n1-c1ccccc1`, for which the Potency result is “inactive” and the cell number change is 5.19%.
On to `CC1Cc2ccccc2N1C(=O)CSc1ccccc1` (configuration not stated), for which the Potency entry was “inactive” and the cell number change amounted to -23.8%.
As to `Cc1cc(Cn2nc(C(=O)NCc3cccc(Br)c3)cc2-c2ccccc2)on1`, the Potency was 13 µM (active) and the cell number change was determined as 16.4%.
`CC1CCCN(C(=O)CNC(=O)c2sc3ccccc3c2Cl)C1` (configuration not stated): the cell number change stood at 11.4% and the lipid storage change, negative = inhibition is 0.306% [at 0.0737 µM] (inactive).
Turning to `CC(C)CNC(=O)CSc1nnc(-c2ccccn2)n1Cc1ccccc1`, the Potency result is “inactive” and the cell number change was -1.23%.
On to `COC(=O)c1ccccc1NC(=O)CNc1ccc(F)c(S(=O)(=O)N2CCOCC2)c1`, for which the Potency is 3.26 µM (active) and the cell number change is 0.245%.
Taken in the same sequence, the figures for `Cc1cc(Cl)ccc1NC(=S)NCCc1ccc(Cl)cc1` were 16.4 µM (active) and -20.6%.
Taken in the same sequence, the figures for `Cc1cccc(C2NC(c3cccc(C)c3)C([N+](=O)[O-])C(C)(C)C2[N+](=O)[O-])c1` (configuration not stated) were 5.17 µM (active) and 3.3%.
For the compound `O=C(CSc1nc(-c2ccc(F)cc2)cs1)NCCN1C(=O)CSC1=O`, the Potency result is “inactive”.
For the compound `Cc1cc(S(=O)(=O)NCc2cccnc2)ccc1-n1cnnn1`, the Potency entry is “inactive” and the cell number change came out at 2.93%.
With `CC(O)CCc1nc2ccc(C(=O)O)cc2[nH]1` (configuration not stated), the Potency result was “inactive” and the cell number change is 3.44%.
Taken in the same sequence, the figures for `CC(C)CC(=O)NC(c1ccccc1)c1c(O)ccc2ccccc12` (configuration not stated) were “inactive” and -6.8%.
Taken in the same sequence, the figures for `Cc1ccc(C(=O)C2=C(O)C(=O)N(Cc3cccnc3)C2c2ccc(Br)cc2)o1` (configuration not stated) were “inactive” and 4.99%.
For `CCOC(=O)c1ccc(NC(=S)N2CCCC(C)C2)cc1` (configuration not stated), the Potency entry was “inactive” and the cell number change is 4.19%.
Take `COc1ccc(CSc2nnc(CNS(C)(=O)=O)o2)cc1`: the Potency entry is “inactive” and the cell number change is 8.09%.
Taken in the same sequence, the figures for `COc1ccc(C2=CC(=O)C[C@H](c3ccc(F)cc3)C2)cc1OC` were “inactive” and -2.7%.
Taken in the same sequence, the figures for `CC(=O)Nc1ccc(NC(=S)NC(=O)C2CCCC2)cc1` were “inactive” and 16.2%.
With `CCOC(=O)c1[nH]c2cc(OC)c(OC)cc2c1NC(=O)c1nonc1C`, the Potency result was “inactive” and the cell number change worked out at -8.79%.
Taken in the same sequence, the figures for `COc1ccc(C2CC(c3ccccc3)=NN2C(=O)COC(=O)c2cccnc2)cc1` (configuration not stated) were “inactive” and -20.7%.
For `CC1CCc2sc(C(=O)NNC(=S)NCC3CCCO3)cc2C1` (configuration not stated), the Potency result is “inactive” and the cell number change is 20%.
On to `CC12CCC(C(=O)Nc3ccccc3)(C(Br)C1=O)C2(C)C` (configuration not stated), for which the Potency result was “inactive” and the cell number change was determined as -7.13%.
For `Cc1ccc(C(=O)N2CCN(Cc3ccccc3)CC2)o1`, the Potency entry is “inactive” and the cell number change was determined as 15.9%.
Take `COc1ccc(/C=C(\C#N)c2nc3ccc(C)cc3[nH]2)cc1Oc1ccc(C(F)(F)F)cc1[N+](=O)[O-]`: the Potency is 8.2 µM (active).
In the case of `Cc1ccc(C(=O)CCC(=O)OCc2nnc(-c3ccccc3)o2)cc1`, the Potency result was “inactive”.
For `CC(=O)Nc1ccc(S(=O)(=O)Nc2nccc(C)n2)cc1`, the Potency result was “inactive” and the cell number change was 1.57%.
Turning to `COc1cc(-n2c(=O)c3ccccc3n(CC(=O)c3ccc(Br)cc3)c2=O)cc(OC)c1OC`, the Potency entry was “inactive” and the cell number change is 7.89%.
Turning to `O=C(O)c1cc(-c2cccnc2)nc2ccc(Br)cc12`, the Potency entry was “inactive” and the cell number change was 9.56%.
As for `Cc1cc(C)nc(/N=C(\NC(=O)C(C)(C)C)Nc2ccccc2)n1`, the Potency result was “inactive” and the cell number change was 7.69%.
Consider `CCOc1ccc2nc(SCC(=O)Nc3ccc4c(c3)OCCO4)[nH]c2c1`, for which the Potency entry is “inactive” and the cell number change was -1.86%.
The corresponding values for `O=C(Nc1cccc(-n2cnnn2)c1)c1ccoc1COc1ccc(Cl)cc1` are 29.1 µM (active) and -18.1%.
Turning to `CC(=O)NCCc1ccc(S(=O)(=O)N2CCOCC2)cc1`, the Potency is 18.4 µM (active) and the cell number change was -15.6%.
For the compound `COc1ccc(OCCC(=O)OCC(=O)Nc2ccc(S(=O)(=O)N3CCOCC3)cc2)cc1`, the Potency result is “inactive” and the cell number change was -18.9%.
In the case of `Cc1ccc(NC(=O)CSc2nnc(-c3ccc(S(=O)(=O)N4CCOCC4)cc3)n2C)cc1`, the Potency entry was “inactive”.
With `CCCCCn1c(=O)[nH]c2cc(C(=O)N3CCN(c4ccccc4F)CC3)ccc2c1=O`, the Potency entry is “inactive” and the cell number change is 0.806%.
